# Bioassay records deposited in PubChem BioAssay by The Scripps Research Institute Molecular Screening Center.
# Sampled rows, rich in hits. Any-hit rate of the full collection: about 3.5%.
# FBW7 act = human FBW7 E3 ligase activation, primary screen; Q969H0; AlphaScreen FBW7–phospho-cyclin E peptide binding, activator screen; normalized activity (activation), % at 26.1 µM; 650,000 tested, 0.13% active; AID 1259310; in the data active means normalized activity above about 1.9%;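 further: purified mutant Fbw7 with reduced substrate affinity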
# TEAD-YAP inh = TEAD-YAP interaction inhibition | HEK-TIYL cells, TEAD-Gal4/YAP UAS-luciferase luminescence | inhibition, % at 9.12 µM | 640,000 tested, 1.4% active | AID 1259422; in the data active means inhibition above about 32%
# MITF inh = human MITF inhibition, primary screen | O75030 | 650,000 tested, 0.91% active | AlphaScreen MITF homodimerization, bead proximity signal | inhibition, % at 2.6 µM; in the data active means inhibition above about 50%
# Target sequence (O75030 whole entry, looked up): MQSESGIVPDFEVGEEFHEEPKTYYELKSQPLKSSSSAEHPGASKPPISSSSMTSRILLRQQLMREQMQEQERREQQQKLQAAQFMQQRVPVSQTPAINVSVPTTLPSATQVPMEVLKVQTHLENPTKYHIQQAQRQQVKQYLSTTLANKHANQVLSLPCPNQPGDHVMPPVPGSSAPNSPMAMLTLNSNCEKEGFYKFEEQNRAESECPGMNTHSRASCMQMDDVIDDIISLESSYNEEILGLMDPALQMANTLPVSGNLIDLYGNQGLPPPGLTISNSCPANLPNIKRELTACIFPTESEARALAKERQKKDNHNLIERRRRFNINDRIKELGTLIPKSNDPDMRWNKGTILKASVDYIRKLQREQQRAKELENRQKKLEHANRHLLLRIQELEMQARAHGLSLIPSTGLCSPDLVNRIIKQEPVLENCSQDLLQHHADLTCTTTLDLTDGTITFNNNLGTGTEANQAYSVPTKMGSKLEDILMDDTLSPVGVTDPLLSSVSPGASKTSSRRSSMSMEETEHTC
# GPR151 ag = activators of human GPR151; 650,000 tested, 1% active; Q8TDV0; AID 1508602; PathHunter beta-arrestin GPR151 cells, luminescence; activation, % at 11.2 µM; in the data active means activation above about 4.9%
# MITF inh conf = confirmation of human MITF inhibitors | 4,700 tested, 16% active | AlphaScreen MITF homodimerization, biotin/His-MITF beads | inhibition, % at 2.6 µM | shares compounds with MITF inh;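 active means inhibition above a cutoff derived from the DMSO control wells, cut at about 28% in these data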;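 further: inhibitors lower the bead chemiluminescence by keeping MITF from dimerizing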
# AlphaScreen DR = AlphaScreen optical interference, dose response counter-screen | shares compounds with MITF inh | AlphaScreen optical interference counterscreen, cell-free | IC50, µM | 480 tested, 6% active | AID 1259373; call rule not given here
# AS interf ctr = optically interferes with AlphaScreen signal; shares compounds with MITF inh; LysRS AlphaScreen counterscreen, signal interference, triplicate; inhibition, % at 2.6 µM; 4,700 tested, 7.6% active;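 active means inhibition above a cutoff derived from the DMSO control wells, cut at about 30% in these data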
# Hits are given with their value; . = inactive; / = no result given.
SMILES,FBW7 act,TEAD-YAP inh,MITF inh,GPR151 ag,MITF inh conf,AS interf ctr,others
O=C(c1cccc(F)c1)N1CCN(Cc2cccc3ccccc23)CC1,.,.,58,.,.,.,
CCOC(=O)c1ccc(COC(=O)c2cc3ccccc3cc2O)o1,.,.,.,.,/,/,
COc1ccc(/C=C(/C#N)C(=O)Nc2cccc(F)c2)cc1,.,.,.,.,/,/,
CCN1CCN(CCCOc2ccccc2OCc2ccccc2)CC1,.,.,69,.,.,.,
CCN1CCN(S(=O)(=O)c2c(C)c(C)cc(C)c2C)CC1,.,.,.,.,/,/,
COc1ccc(OC)c(CN2CCCC(C(=O)N3CCCCCC3)C2)c1 (stereo not given),.,.,93.2,.,.,.,
CCC1(C)Cc2c(sc3nn[nH]c(=O)c23)CO1 (stereo not given),.,.,94,.,.,.,
C#CCn1c(=NC(=O)c2ccco2)sc2cc(OCC)ccc21,.,.,.,.,/,/,
CSc1cccc(NC(=O)C2C3C=CC4(O3)C2C(=O)N(Cc2ccccc2Cl)C4C(=O)NC2CCCC(C)C2C)c1 (stereo not given),.,.,.,.,/,/,
CCOc1ccc(CNC(=O)CN2C(=O)C(CC)Sc3ccccc32)cc1OC (stereo not given),.,.,51,.,.,.,
COCCNCCOCCOc1c(C)cc(C)cc1Cl,.,.,53,.,.,.,
COc1cccc(NC(=O)C(=O)NCC2CCCN2S(=O)(=O)c2ccccc2)c1 (stereo not given),.,.,.,.,/,/,
COCCN(C1CCN(CCc2ccc(Cl)cc2)CC1)S(=O)(=O)c1cccs1,.,.,63,.,.,.,
O=C(O)c1ccccc1NCc1c(Cl)cccc1Cl,.,.,.,.,/,/,
Cc1ccc(-c2csc(NC(=O)c3cc(Cl)cc(Cl)c3)n2)c(C)c1,.,.,75.5,.,.,.,
CCOC(=O)c1cc2c(c(CSc3nc4ccccc4c(=O)n3CCc3ccccc3)c1)OCOC2,.,.,69,.,.,.,
Nc1c(C(=O)N2CCOCC2)sc2nc3c(cc12)CCCC3,.,.,.,.,/,/,
CC1=C(C(=O)N2CCOCC2)C(c2ccc(C)cc2)NC(=S)N1 (stereo not given),.,.,70.2,.,.,.,
Cc1nc2sccn2c1-c1csc(Nc2ccc(O)cc2)n1,.,.,.,.,/,/,
O=C(CNc1ccc(I)cc1)N/N=C/c1cccnc1,.,.,.,.,/,/,
CC1CN(C(=O)Cn2c(C(F)(F)F)nc3ccccc32)CC(C)O1 (stereo not given),.,.,.,.,/,/,
O=C(Nc1ccccc1C(F)(F)F)c1ccc(NC(=O)c2ccco2)cc1,.,.,.,.,/,/,
O=S(=O)(c1ccc(Cl)cc1)N1CCN(Cc2cccc(Br)c2)CC1,.,.,51,.,.,.,
CCCCc1ccc(NC(=O)C(=O)NCC(CC)CCCC)cc1 (stereo not given),.,.,.,.,/,/,
CC(C(=O)OCC(=O)c1ccc(Br)cc1)N1C(=O)C2C3CCC(C3)C2C1=O (stereo not given),.,.,.,.,/,/,
SMILES,FBW7 act,TEAD-YAP inh,MITF inh,GPR151 ag,MITF inh conf,AS interf ctr,others
COC(=O)C1(O)CC(CC(C)C)=NN1C(=O)c1ccccc1 (stereo not given),.,.,71,.,.,.,
COc1cc(Nc2nc(NCCCN3CCCC3=O)nc3c2ncn3-c2ccsc2)cc(OC)c1OC,.,.,.,.,/,/,
O=C(CN1CC(=O)Oc2ccccc21)Oc1ccc(F)cc1,.,.,69,.,.,.,
Cc1cccc(CN2CCC(C(=O)NC(C)C)CC2)c1,.,.,77.1,.,.,.,
COc1nc(NCCc2ccc(O)cc2)nc(-c2ccc(N3CCOCC3)nc2)n1,.,.,.,.,/,/,
CCN(CC)CCOC(=O)c1c(C)nc2n(C)c3ccccc3n12,.,.,.,.,/,/,
Cc1oc(C)c(C(=O)O)c1COc1ccccc1C(=O)O,.,.,51,.,.,.,
Fc1ccc(CN2CCC(N3CCN(c4ccccc4)CC3)CC2)cc1,.,.,53,.,.,.,
O=S(=O)(c1ccc(F)cc1)N1CCN(C2CCCCC2)CC1,.,.,85,.,.,.,
N#Cc1cccc(C(=O)N2CCC[C@H]2[C@H](O)c2nccs2)c1,.,.,.,.,/,/,
COc1cc2c(cc1/C=C1/C(C)=C(C#N)c3nc(N)c(C#N)c(C)c31)OCO2,.,.,.,.,/,/,
CCOC(=O)C1CCN(Cc2ccc(Cl)cc2Cl)CC1,.,.,.,.,/,/,
COC(=O)C1=CN(CC(C)C)C=C(C(=O)OC)C1c1ccccc1OC(C)C,.,.,.,.,/,/,
CCSc1nc2c(c(=O)[nH]1)C(c1ccc(O)c(OC)c1)C1=C(CCCC1=O)N2 (stereo not given),.,.,61,.,.,.,
CCOC(=O)c1ccc(NS(=O)(=O)c2ccc(OC)c(Cl)c2Cl)cc1,.,.,.,.,/,/,
CCOc1cc(CN2CCN(Cc3ccccc3Cl)CC2)ccc1OC,.,.,67,.,.,.,
COc1cccc(-c2cc(CNC(=O)c3ccc4c(c3)OCO4)no2)c1,.,.,51,.,.,.,
CCCCCCOc1ccc(C(=O)O)cc1,.,.,.,.,/,/,
Fc1ccc(CN2CCC(N3CCOCC3)CC2)cc1,.,.,61,.,.,.,
O=C1CC(n2nc(Cc3ccccc3)n(-c3ccccc3)c2=S)C2COC1O2 (stereo not given),.,.,.,.,/,/,
O=C(CCC1CCCC1)N1CCC(N2CCN(c3ccccc3)CC2)CC1,.,.,55,.,.,.,
CC(Oc1ccc(O)cc1)(P(=O)(O)O)P(=O)(O)O,.,/,97,.,96,.,AlphaScreen DR=.
O=C1CNS(=O)(=O)c2ccccc2N1,.,.,59,.,.,.,
COc1cc(OC)c(OC)cc1CN1CCN(Cc2cc(OC)c(OC)cc2OC)CC1,.,.,70.6,.,.,.,
O=C(Nc1ccc(F)cc1)C1CC(=O)N(Cc2ccc3c(c2)OCO3)C(=Nc2ccc(F)cc2)S1 (stereo not given),.,.,.,.,/,/,
SMILES,FBW7 act,TEAD-YAP inh,MITF inh,GPR151 ag,MITF inh conf,AS interf ctr,others
Ic1ccc(OCCCNC2CCCC2)cc1,.,.,.,.,/,/,
O=C(NCc1ccncc1)c1ccc2cncc(-c3cc4ccccc4o3)c2n1,.,.,.,.,/,/,
O=C(Cn1cc(C(=O)c2ccco2)c2ccccc21)NCc1cccnc1,.,.,67,.,62,.,AlphaScreen DR=.
CC(=O)n1c2c(c3ccccc31)OC(N)=C(C#N)C2c1ccncc1 (stereo not given),.,.,.,.,/,/,
O=C(CNCC1CCCO1)Nc1ccccc1N1CCCCC1 (stereo not given),.,.,60,.,.,.,
O=C(NC1CCS(=O)(=O)C1)c1ccccc1Br (stereo not given),.,.,50.9,.,.,.,
Cc1ccc(C(=O)N/C(=C/c2ccc([N+](=O)[O-])o2)C(=O)O)cc1,.,.,70,.,54,.,AlphaScreen DR=.
N=C1S/C(=C\c2ccco2)C(=O)N1c1nonc1N,.,.,81.8,.,59.5,.,AlphaScreen DR=.
CC1(C)CC(N2COc3c(cc(Cl)c4cccnc34)C2)CC(C)(C)N1,.,40.3,52.0,.,68.0,99.9,
COc1ccc(NC(=O)NCc2ccncc2)cc1,.,.,.,.,/,/,
CCCCOc1ccc(C(=O)Nc2nnc(CC)s2)cc1,.,.,.,.,/,/,
CCOC(=O)c1c(NC(=S)Nn2cnnc2)sc2c1CCCCCC2,.,.,.,.,/,/,
